Records with an inconclusive call do not appear. Values without a mark were called inactive. The call rests on the fitted dose curve; in most records, active means well fitted cell-killing curve with a large enough effect in the repeat runs; inconclusive means weak or mixed curves, or effect the other way; inactive means flat fitted curve, though single readings scatter.
On the % scale 0 is the no-effect control and ±100 the full control effect.

The experiment can be described thus: qHTS assay to identify small molecule antagonists of the constitutive androstane receptor (CAR) signaling pathway - cell viability counter screen (AID 1224837). Further: nearly all actives have a fitted effect of over 45% in size. The note with it: HepG2-CYP2B6-hCAR viability, CellTiter-Fluor, 23 h, co-treated with 50 nM CITCO; series mostly up to 92.4 µM; activity change, negative = cytotoxicity: at the top concentration. An excerpt:
National Center for Advancing Translational Sciences [NCATS]
NIH Chemical Genomics Center [NCGC]
U.S. Environmental Protection Agency [EPA]
National Institutes of Environmental Health Sciences [NIEHS]
National Toxicology Program [NTP]
U.S. Food and Drug Administration [FDA]
The constitutive androstane receptor (CAR) is a nuclear receptor which regulates multiple drug metabolizing enzymes (DMEs) and transporters. Activating CAR will generally increase the transcription and subsequent translation of CYP2B6 and CYP3A4. These two DMEs represent about 50% of the drug metabolizing potential in the body. When CAR is deactivated, the metabolizing potential in the body will decrease, subsequently increasing the toxicity in the body or lowering the therapeutic potential of a pro-drug. Recently, there have also been studies performed indicating CARs role in energy metabolism and cancer therapy. Therefore, inhibiting CARs activity could have a potential effect on diabetes and cancer. Identifying environmental toxins and compounds which modulate CAR, through the use of the Tox21 10K compound collection, will be an important step in determining the toxicity and potential therapeutic effects these factors will have on the human body. To differentiate true CAR antagonists from cytotoxic substances, the assay is multiplexed with a cell viability assay.
Tox21 Assay Protocol Summary:
A double-stable (hCAR and CYP2B6-2.2kb) transfected cell line, derived from human hepatoma (HepG2) cells, was utilized for the duration of the quantitative high-throughput screens. The HepG2-CYP2B6-hCAR cells were dispensed at 2500 cells/4 uL/well in 1536-well white solid bottom plates using a Multidrop Combi. After the assay plates were incubated at 37 C/5% CO2 for 4 hrs, 23 nL of compounds at 15 concentrations (from 5-48 columns) or positive control (from 1 to 4 columns) were transferred to the assay plates using a Pintool station. One uL of CITCO (final concentration = 50 nM) was added, using a Flying Reagent Dispenser, inside each well. After a 23 hr incubation period at 37 C/5% CO2, 1 uL of CellTiter-Fluor reagent was added into each well of the assay plates using a Flying Reagent Dispenser. The fluorescence intensity in the plates was then measured using a ViewLux plate reader.
For orientation: qHTS replaces the single test concentration by a dilution series.
On to `COc1ccc2cc(C=O)ccc2c1`, for which the “activity change, negative = cytotoxicity” value was 2.68% [at 42.5 µM].

As for `C1COCCO1`, the “activity change, negative = cytotoxicity” value is -0.623%.

As to `CC(C)CCCC(C)NCCC(C)C` (stereo not given), the “activity change, negative = cytotoxicity” value is 1.35% [at 42.5 µM].

`OCC(O)[C@@H](O)[C@H](O)[C@H](O)CO[C@H]1O[C@H](CO)[C@@H](O)[C@H](O)[C@H]1O` (stereo not given in full): the “activity change, negative = cytotoxicity” value is 0.357%.

For the compound `C=CCOc1nc(OCC=C)nc(OCC=C)n1`, the “activity change, negative = cytotoxicity” value was 4.75%.

Take `COc1nc(C)nc(N)n1`: the “activity change, negative = cytotoxicity” value was 2.77%.

As to `CC(C)CCCC(C)CCCC(C)CCCCC(C)CCCC(C)CCCC(C)C` (stereo not given), the “activity change, negative = cytotoxicity” value is 1.97% [at 42.5 µM].

Take `C[C@H]1O[C@@H](n2cc(F)c(=O)[nH]c2=O)[C@H](O)[C@@H]1O`: the “activity change, negative = cytotoxicity” value is 0.236% [at 42.5 µM].

As for `O=C(O)/C=C/c1ccc(Cn2ccnc2)cc1`, the “activity change, negative = cytotoxicity” value was 7.72% [at 42.5 µM].

With `N#CC1(O)CCCCC1`, the “activity change, negative = cytotoxicity” value was -17.5%.

`CC(C)COC(=O)c1ccccc1O`: the “activity change, negative = cytotoxicity” value is 3.92%.

On to `NS(=O)(=O)c1cc(C2(O)NC(=O)c3ccccc32)ccc1Cl` (stereo not given), for which the “activity change, negative = cytotoxicity” value is 3.22% [at 42.5 µM].

With `OC1OC[C@@H](O)[C@H](O)[C@H]1O` (stereo not given in full), the “activity change, negative = cytotoxicity” value is 2.52%.

In the case of `COc1ccc(COC=O)cc1`, the “activity change, negative = cytotoxicity” value was 0.702%.

For `CCN1CCCC1CNC(=O)c1cc(S(N)(=O)=O)ccc1OC` (stereo not given), the “activity change, negative = cytotoxicity” value was -9.42%.

As for `CC(C)[N+](C)(C)CC(O)COc1cccc2ccccc12` (stereo not given), the “activity change, negative = cytotoxicity” value is -4.92% [at 42.5 µM].

For the compound `COC(=O)CCCC(=O)O`, the “activity change, negative = cytotoxicity” value is -0.138%.

Take `CCCCCCCCCCCCCCCCCC(=O)OCCCCCCCCCCCCCC(C)C`: the “activity change, negative = cytotoxicity” value was 3.4%.

For `NCC[C@H](O)C(=O)N[C@@H]1C[C@H](N)[C@@H](O[C@H]2O[C@H](CN)[C@@H](O)[C@H](O)[C@H]2O)[C@H](O)[C@H]1O[C@H]1O[C@H](CO)[C@@H](O)[C@H](N)[C@H]1O`, the activity change, negative = cytotoxicity was 3.03% [at 0.349 µM].

Turning to `OCC(CO)(CO)COCC(CO)(CO)CO`, the “activity change, negative = cytotoxicity” value is -4.36%.

Regarding `COC(C(=O)O)c1ccccc1` (stereo not given), the “activity change, negative = cytotoxicity” value was 2.69%.

As to `CC(C)c1ccc2oc3nc(N)c(C(=O)O)cc3c(=O)c2c1`, the “activity change, negative = cytotoxicity” value was -5.57% [at 42.5 µM].

As for `O=C(O)c1ccccc1-c1ccc(C(F)(F)F)cc1`, the “activity change, negative = cytotoxicity” value is -0.771% [at 42.5 µM].

Take `CC(C)[C@H](N)C(=O)OCCOCn1cnc2c(=O)[nH]c(N)nc21`: the “activity change, negative = cytotoxicity” value is 4.78% [at 42.5 µM].

For `Cn1cnc2c(=O)[nH]c(N)nc21`, the “activity change, negative = cytotoxicity” value is 4.38%.

`COC(=O)[C@H]1[C@H]2C[C@@H]3c4[nH]c5cc(OC)ccc5c4CCN3C[C@H]2C[C@@H](OC(=O)COc2ccc(OC)cc2)[C@@H]1OC`: the “activity change, negative = cytotoxicity” value is 1.34% [at 42.5 µM].

`CCCC(=O)O[C@]1(C(=O)CCl)[C@@H](C)C[C@H]2[C@@H]3CCC4=CC(=O)C=C[C@]4(C)[C@@]3(F)C(=O)C[C@@]21C`: the “activity change, negative = cytotoxicity” value was -5.72% [at 42.5 µM].

Turning to `COC(=O)c1ccc(C(=O)OC)c(C(=O)OC)c1`, the “activity change, negative = cytotoxicity” value was 0.382%.

For the compound `CC(=O)c1ccc(C)cc1`, the “activity change, negative = cytotoxicity” value was 4.86%.

`CC(=O)OC(C)(C)C`: the “activity change, negative = cytotoxicity” value was 1.39%.

Turning to `COC[C@H](c1ccc(C(F)(F)F)cc1)N1CCN(C2(C)CCN(C(=O)c3c(C)ncnc3C)CC2)C[C@H]1C`, the “activity change, negative = cytotoxicity” value was -5.48% [at 42.5 µM].

As to `CCCCc1ccc2cccc(S(=O)(=O)O)c2c1`, the “activity change, negative = cytotoxicity” value was -1.07%.

As for `CCN1CCCC(OC(=O)C(c2ccccc2)c2ccccc2)C1` (stereo not given), the “activity change, negative = cytotoxicity” value was -7.11% [at 42.5 µM].

As to `OCc1ccccn1`, the “activity change, negative = cytotoxicity” value is -15.3% [at 42.5 µM].

As for `O=[N+]([O-])c1ccc(CCO)cc1`, the “activity change, negative = cytotoxicity” value was -2.22%.

As to `CC1(C)SC(C)(C)SC(C)(C)S1`, the “activity change, negative = cytotoxicity” value was 1.87%.

As for `COc1ccc(N=[N+]([O-])c2ccc(OC)cc2)cc1`, the “activity change, negative = cytotoxicity” value was -10.4%.

`Oc1cc(O)c2c(c1)O[C@H](c1ccc(O)c(O)c1)[C@H](O)C2`: the “activity change, negative = cytotoxicity” value is -0.733% [at 42.5 µM].

Consider `CCN(CC)S(=O)(=O)c1ccc(C(=O)O)cc1`, for which the “activity change, negative = cytotoxicity” value was 6.01% [at 42.5 µM].

`C1=C\CC/C=C\CC/C=C\CC/1`: the “activity change, negative = cytotoxicity” value was 4.06%.
